From PubChem BioAssay AID1347074 (Center for Chemical Genomics, University of Michigan, 2019)
In all, about 47,000 compounds went through this assay and about 2,800 (6%) were called active. The entries come from a sample that favours actives as a whole. Unmarked numbers belong to inactive results. No stated cut-off is given here; in the data, active means z-score above about 3 (passing the limit was not always enough); inactive means the rest.

These compounds were tested against Endoribonuclease Dicer (Homo sapiens) (UniProt Q9UPY3) (assay: inhibitors of Dicer pre-microRNA processing, primary screen, biochemical, cat-ELCCA, chemiluminescence (AID 1347074;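 further: plate controls were vehicle for no effect and no enzyme for full effect; higher signal means more uncleaved substrate so more Dicer inhibition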)). Settings: cat-ELCCA pre-miR-21 Dicer processing, at 25 µM, active compounds read high.
Endoribonuclease Dicer (Homo sapiens), sequence (Q9UPY3 whole entry, looked up): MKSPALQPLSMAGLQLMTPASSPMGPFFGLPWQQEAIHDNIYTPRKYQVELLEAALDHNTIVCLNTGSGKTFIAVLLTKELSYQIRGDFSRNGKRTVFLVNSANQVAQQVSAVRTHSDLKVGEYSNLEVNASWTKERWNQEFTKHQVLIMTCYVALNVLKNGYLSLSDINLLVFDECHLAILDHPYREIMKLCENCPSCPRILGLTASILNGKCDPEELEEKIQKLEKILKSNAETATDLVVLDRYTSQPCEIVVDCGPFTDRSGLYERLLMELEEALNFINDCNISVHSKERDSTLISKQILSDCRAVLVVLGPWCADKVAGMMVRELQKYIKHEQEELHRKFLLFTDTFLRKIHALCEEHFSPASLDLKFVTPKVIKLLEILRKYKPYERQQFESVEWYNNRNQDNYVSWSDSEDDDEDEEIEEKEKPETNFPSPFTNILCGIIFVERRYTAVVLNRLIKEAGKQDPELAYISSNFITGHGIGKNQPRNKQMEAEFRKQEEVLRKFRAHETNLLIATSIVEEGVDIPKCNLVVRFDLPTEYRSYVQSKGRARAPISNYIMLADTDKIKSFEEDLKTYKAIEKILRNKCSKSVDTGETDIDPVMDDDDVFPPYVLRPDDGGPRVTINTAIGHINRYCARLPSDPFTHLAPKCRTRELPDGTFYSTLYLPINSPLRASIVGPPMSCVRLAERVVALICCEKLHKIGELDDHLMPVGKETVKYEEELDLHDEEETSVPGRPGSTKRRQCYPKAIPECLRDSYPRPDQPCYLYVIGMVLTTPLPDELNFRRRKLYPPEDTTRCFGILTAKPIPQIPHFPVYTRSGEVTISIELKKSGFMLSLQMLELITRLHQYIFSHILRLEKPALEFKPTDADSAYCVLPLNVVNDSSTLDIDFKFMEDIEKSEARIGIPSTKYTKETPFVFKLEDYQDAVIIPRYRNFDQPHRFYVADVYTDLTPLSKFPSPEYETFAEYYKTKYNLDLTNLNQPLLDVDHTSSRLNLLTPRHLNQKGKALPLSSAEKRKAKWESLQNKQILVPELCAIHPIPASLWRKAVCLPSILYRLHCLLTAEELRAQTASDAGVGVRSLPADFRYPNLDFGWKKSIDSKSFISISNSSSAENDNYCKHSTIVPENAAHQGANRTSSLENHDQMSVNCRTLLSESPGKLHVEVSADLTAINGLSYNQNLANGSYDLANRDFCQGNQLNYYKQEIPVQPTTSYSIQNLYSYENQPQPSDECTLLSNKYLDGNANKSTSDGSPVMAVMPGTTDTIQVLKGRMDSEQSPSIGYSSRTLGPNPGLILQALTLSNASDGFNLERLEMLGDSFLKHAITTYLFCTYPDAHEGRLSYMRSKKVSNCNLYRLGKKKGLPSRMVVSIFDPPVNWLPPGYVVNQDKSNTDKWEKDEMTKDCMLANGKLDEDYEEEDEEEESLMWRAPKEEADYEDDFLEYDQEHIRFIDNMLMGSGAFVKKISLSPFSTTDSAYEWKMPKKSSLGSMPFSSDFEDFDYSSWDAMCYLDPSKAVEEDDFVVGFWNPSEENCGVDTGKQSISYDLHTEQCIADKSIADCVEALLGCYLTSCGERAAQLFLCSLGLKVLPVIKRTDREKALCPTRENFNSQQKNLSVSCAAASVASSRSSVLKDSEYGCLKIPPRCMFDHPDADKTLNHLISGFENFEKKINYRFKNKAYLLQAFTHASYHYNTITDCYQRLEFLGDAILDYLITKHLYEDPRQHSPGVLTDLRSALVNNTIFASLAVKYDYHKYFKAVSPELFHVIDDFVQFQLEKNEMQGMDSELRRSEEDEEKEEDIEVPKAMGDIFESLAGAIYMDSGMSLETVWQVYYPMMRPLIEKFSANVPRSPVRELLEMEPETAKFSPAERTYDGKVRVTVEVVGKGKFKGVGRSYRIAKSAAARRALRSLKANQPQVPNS
CCOC(=O)c1ccc(NC(=S)N(Cc2ccccc2)C(C)C)cc1 gave a z-score of -0.22. Work on C=CCNC(=O)CSc1nc2c(c(C(F)(F)F)n1)CCc1ccccc1-2 yielded a z-score of 1.7. COc1cccc(/C=N/NC(=O)c2cc(C)nc3ccc(Br)cc23)c1O gave a z-score of 2.93. In the case of CCc1ncc(C(O)c2ccccc2)n1C (stereo unspecified), the z-score is reported as -0.48. Work on CCOC(=O)c1c(NC(=O)C2CCCN2S(=O)(=O)c2ccccc2)sc(C)c1C (stereo unspecified) yielded a z-score of 42.8. For COCCCNC(=O)Cn1cc(C(=O)C2CC2)c2ccccc21, the z-score was 1.99. Work on CC(=Nc1ccccc1)c1nc(-c2ccccc2)oc1O yielded a z-score of 1.37. O=[N+]([O-])c1ccc(S(=O)(=O)c2ccccc2)cc1OS(=O)(=O)c1ccc(Cl)cc1 was tested, and the z-score was 0.46. With COC(=O)c1ccccc1-c1c2ccc(=O)cc-2oc2cc(O)ccc12 the z-score was 7.57 (active). For O=C1CC(c2ccccc2)CC2=C1C(c1cccc(Cl)c1)Nc1ccccc1N2 (stereo unspecified), the z-score was 1.52. Cc1ccc(-c2nnc(NCc3ccccc3)c3ccccc23)cc1S(=O)(=O)N1CCOCC1 was tested, and the z-score was 3.46 (active). Cc1cccc(C)c1NC(=S)NCCC(=O)O gave a z-score of 1.63. Compound CC1=NOC(=O)C1C(c1cccc(Br)c1)c1c(C)[nH]n(-c2ccccc2)c1=O (stereo unspecified) has a z-score of -4.75. With COc1cccc2c1OC(c1ccccc1F)N1N=C(c3ccccc3O)CC21 (stereo unspecified) the z-score was 5.58 (active). In the case of O=C(c1cccnc1)N(c1ccc2oc(=O)sc2c1)S(=O)(=O)c1ccccc1, the z-score is reported as 3.74 (active). For Clc1ccc(CNc2nc3ccccc3n2CCN2CCOCC2)cc1, the z-score was 3.51 (active). Work on CCOC(=O)c1cc(-c2ccccc2)sc1NC(=S)N1CCN(c2ccccc2)CC1 yielded a z-score of 1.09. Work on CCCCSC1=C(C#N)C(=O)NC(C)S1 (stereo unspecified) yielded a z-score of 1.98. Work on CC1(C)Cc2c(C#N)c(SCc3nc4ccccc4[nH]3)nc(N3CCOCC3)c2CO1 yielded a z-score of -1.2. COc1ccc(N2CCN(Cc3nc4c(c(=O)n(C)c(=O)n4C)n3CC(=O)C(C)(C)C)CC2)cc1 gave a z-score of -2.02. For COCCCNC(=S)N/N=C/c1ccccc1Cl, the z-score was -0.35. CC1=C(C(=O)Nc2ccccc2)C(c2cccs2)C(C#N)=C(SCC(=O)O)N1 (stereo unspecified) gave a z-score of 0.54. COc1cccc(-c2nc(-c3cc4cc(C)ccc4[nH]c3=O)no2)c1 showed a z-score of 0.33. For O=C(CSc1nc2c(c(C(F)(F)F)n1)CCc1ccccc1-2)NCc1cccnc1, the z-score was 2.31. CC1CCc2c(sc3ncnc(SC(C)C(=O)O)c23)C1 (stereo unspecified) gave a z-score of -0.91. Compound CC(C)(C)C(=O)Nc1ccncc1C(=O)O has a z-score of -4.04. Compound CC(C)OC(=O)Cn1nc(C(F)(F)F)c2c1CCCC2 has a z-score of 0.31. O=C(O)c1cnc(NCc2ccccc2)s1 was tested, and the z-score was -1.01. In the case of COCc1cc(C)nc(Nc2ccc(C)cc2)c1C#N, the z-score is reported as -0.19. In the case of Cc1ccc2nsnc2c1S(=O)(=O)N1CCCC1C(=O)O (stereo unspecified), the z-score is reported as -1.03. CCCCOc1cc(O)c2c(=O)cc(-c3ccccc3)oc2c1 was tested, and the z-score was -0.66. For FC(F)(F)c1cccc(NC(=S)NNc2nccc(C(F)(F)F)n2)c1, the z-score was 3.39 (active). Work on Oc1ccccc1-c1nc(/C=C/c2cccs2)no1 yielded a z-score of 2.56. For Cc1cccc(Nc2nc(-c3ccccc3)cs2)n1, the z-score was 3.09 (active). Cc1ccc(NC(=O)Nc2cc(-c3ccccc3)nn2C)cc1Cl showed a z-score of 0.04. OCC(O)Cn1c2ccccc2c2ccccc21 (stereo unspecified) gave a z-score of -0.45. With S=C(N/N=C/c1ccc(Cl)cc1)Nc1cc(Cl)ccc1Cl the z-score was -0.45. With CCCCc1ccc(-n2c(-c3ccc(F)cc3)coc2=O)cc1 the z-score was 9.25 (active). Compound CCOc1ccc(-c2nc(-c3ccc(C)nc3OC)no2)cc1 has a z-score of 0.23. N#CC1=C(N)Oc2cc(O)ccc2C1c1cccc(Br)c1 (stereo unspecified) showed a z-score of -2.59. Cc1ncc([N+](=O)[O-])n1CCOC(=O)c1ccc(Br)cc1 gave a z-score of -0.13. In the case of CCc1nc(-c2ccc(-c3ccccc3)nc2OC)no1, the z-score is reported as 0.85. Work on Cc1ccc2nc(Nc3ncc4c(n3)CC(C)(C)CC4=O)nc(C)c2c1 yielded a z-score of 1.2. With Nc1nc(/C=C/c2ccc(O)cc2)nc(-c2ccccc2O)n1 the z-score was 5.62 (active). Compound Cc1cc(C)c2c(c1)C(=O)C(c1cc(=O)c3ccccc3[nH]1)C2=O (stereo unspecified) has a z-score of 1.92. Compound CCOC(=O)c1c(N/N=C\c2ccccc2O)n[nH]c1C has a z-score of 1.01. COc1cc(C2c3c(oc4ccc(F)cc4c3=O)C(=O)N2Cc2ccccc2)ccc1O (stereo unspecified) gave a z-score of 2.47. With Cc1cc(C)c2c(n1)sc1c(=O)n(/N=C/c3ccc4c(c3)OCO4)c(C)nc12 the z-score was -0.06. In the case of COc1ccc2cc(S(=O)(=O)N3CCN(C(c4ccccc4)c4ccccc4)CC3)ccc2c1, the z-score is reported as 0.57. CCCc1cc(=O)oc2c1c(C)nn2-c1cccc(Cl)c1 showed a z-score of -1.83. C=CCn1c(SCc2nc3ccccc3[nH]2)nnc1-c1ccccc1 was tested, and the z-score was 4.03 (active). With Cc1cccc(C2C3=C(CCCC3=O)N=C3c4ccccc4C(=O)C32)c1 (stereo unspecified) the z-score was 2.43. In the case of N#C/C(=C\N1CCc2ccccc21)C(=O)c1cccc(C(F)(F)F)c1, the z-score is reported as -2.08. O=C(CSc1ncnc2c1sc1nc(N3CCOCC3)c3c(c12)CCCC3)N1CCCCC1 showed a z-score of -0.18. With COc1ccc(CCNC(=O)CCC(=O)O)cc1OC the z-score was 1.57. With COc1ccc(C2CC(=O)C3=C(C2)Nc2ccccc2NC3c2cc(F)ccc2F)cc1 (stereo unspecified) the z-score was 3.99 (active). With O=C(Cn1nnc(-c2ccccc2Oc2ccc(Cl)cc2Cl)n1)NNC(=S)Nc1ccccc1C(F)(F)F the z-score was 4.43 (active). C=CCOc1ccc2c(=O)cc(C(=O)OCC)oc2c1 gave a z-score of -0.35. CCOC(=O)c1[nH]c2ccc([N+](=O)[O-])cc2c1CCC(=O)O gave a z-score of 0.9. CCCCc1ccc(S(N)(=O)=O)cc1 showed a z-score of -0.91. Oc1ccccc1-c1nc(/C=C/c2ccc(F)cc2)no1 gave a z-score of -0.19.
